# Assay results reported in PubChem BioAssay AID1851 (National Center for Advancing Translational Sciences (NCATS), 2009).
# “And” between values parts separate entries of the source, which are not always exact repeats. Equal values may be shown once. The whole screen tested about 16,000 compounds, of which about 4,000 (25%) were called active. About 26% were inconclusive and are not listed. Only a sample is shown. Values without a mark were called inactive. The call rests on the fitted dose curve; in most records, active means well fitted curve in the direction sought with a large enough effect; inconclusive means small, poorly fitted or top-dose-only effect, or effect the other way; inactive means no such curve, though single readings can be large or run the other way.
# Target: Cytochrome P450 2C9 (Homo sapiens) (UniProt P11712)
# Sequence (P11712 whole entry, looked up): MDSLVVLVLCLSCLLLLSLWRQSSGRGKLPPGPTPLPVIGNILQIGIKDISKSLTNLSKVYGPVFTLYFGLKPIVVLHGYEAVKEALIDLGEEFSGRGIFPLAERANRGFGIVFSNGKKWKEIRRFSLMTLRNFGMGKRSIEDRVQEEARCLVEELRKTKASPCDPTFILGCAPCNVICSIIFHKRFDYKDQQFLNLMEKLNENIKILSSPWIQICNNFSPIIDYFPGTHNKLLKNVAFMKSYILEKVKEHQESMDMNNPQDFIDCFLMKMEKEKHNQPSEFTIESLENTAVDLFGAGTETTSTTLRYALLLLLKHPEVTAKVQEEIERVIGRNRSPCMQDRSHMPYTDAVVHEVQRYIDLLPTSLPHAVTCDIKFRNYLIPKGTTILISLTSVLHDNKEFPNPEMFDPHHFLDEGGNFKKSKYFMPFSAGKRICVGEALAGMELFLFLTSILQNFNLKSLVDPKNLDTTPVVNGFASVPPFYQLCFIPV
# Experiment: Cytochrome panel assay with activity outcomes
# Conditions: recombinant CYP, pro-luciferin dealkylation, luminescence, p450-cyp2c9; series mostly up to 57.1 µM
# On the % scale 0 is the no-effect control and ±100 the full control effect.
Structure (SMILES),AC50,"activity, negative = inhibition"
COC(=O)[C@@]1(Cc2ccccc2)[C@H]2c3cc(C(=O)N4CCCC4)[nH]c3C[C@H]2CN1C(=O)c1ccccc1,0.794 µM (active),
Cc1cccc(NC(=S)N(CCc2nc3cc(C)c(C)cc3[nH]2)Cc2cccnc2)c1,7.94 µM (active),
CC(C)NC(=O)N1CC[C@@]2(CCCN(C(=O)c3cccn3C)C2)C1,inactive,
Nc1nc(SCc2ccccc2[N+](=O)[O-])c2[nH]cnc2n1,,-28.6% [at 11.4 µM]
Clc1ccc2c(N3CCC(CCC4CCN(c5ncnc6cc(Cl)ccc56)CC4)CC3)ncnc2c1,,-21% [at 11.4 µM]
O=C(NC(=S)Nc1cccc(Cl)c1N1CCCCC1)c1ccco1,5.01 µM (active),
COC(=O)[C@H](C)[C@H]1C[C@]1(C)[C@H](NC(=O)OCc1ccccc1)c1ccccc1,2 µM (active),
COc1ccc(-c2cc(C(F)F)nc(-n3nc(C)cc3C)n2)cc1,28.2 µM (active),
Nc1c(S(=O)(=O)O)cc(Nc2cccc(S(N)(=O)=O)c2)c2c1C(=O)c1ccccc1C2=O,3.16 µM (active),
CC(=O)Nc1nc(NC(C)=O)c2[nH]c(CO)nc2n1,,15.3% [at 11.4 µM]
Cc1c(CCO)c(=O)n(-c2ccccc2)n1S(=O)(=O)c1c(Cl)cc(Cl)cc1Cl,5.01 µM (active),
CC(C)CO/N=C1/[C@H]2O[C@@H]2[C@@H](O)[C@H]2[C@H]1CCn1c(=O)n(C)c(=O)n12,,-1.24% [at 11.4 µM]
Cc1ccc(CS(=O)(=O)CCC(=O)NCCCN2CCCC2)cc1,inactive,
Cc1noc(C)c1-c1cncnc1N1CCN(C)CC1,,15.2% [at 2.29 µM]
O=C(Nc1ccc(F)cc1)c1cc(S(=O)(=O)N2CCCCC2)cs1,12.6 µM (active),
N=C(N)[C@H](N=Nc1ccccc1)C(N)=O,,-7.82% [at 11.4 µM]
O=C(c1ccco1)N1CCC2(CC1)CN(c1ccccn1)C2,inactive,
Cc1ccc(C(=O)Nc2nc3ccccc3n3nnnc23)cc1,inactive,
O=C(CCN1CCCCC1)N1CCc2c([nH]c3ccccc23)[C@H]1c1cccnc1,,2.98% [at 11.4 µM]
CCc1ccc2c(c1)c(N=NC1=NC(=O)CS1)c(O)n2CC,12.6 µM (active),
O=C(Nc1cccc(F)c1)Nc1ccccn1,25.1 µM (active),
Cc1ccc2c(c1)N[C@H](c1ccc(C(=O)O)cc1)c1cccn1-2,,-25.1% [at 11.4 µM]

Structure (SMILES),AC50,"activity, negative = inhibition"
Nc1ncnc2nc(N3CCN(CCO)CC3)[nH]c12,,-3.79% [at 11.4 µM]
O=C1[C@@H]2[C@H]3[C@H](O)[C@H](O)C/C(=N/OCc4ccccc4)[C@@H]3CC[C@H]2C(=O)N1c1ccc(F)cc1F,,12.2% [at 11.4 µM]
CCS(=O)(=O)Nc1ccc(C2=NN(C(=O)c3ccco3)C(c3ccc(C)cc3)C2)cc1 (stereo not drawn),2.24 µM (active),
COc1ccc(-n2ccnc2SCC(=O)Nc2ccccc2)cc1,5.01 µM (active),
Cn1cc[nH]c1=S,inactive,
CC(C)Oc1ccc(CSC(=N)N)cc1,inactive,
CN(C)Cc1ccccc1-c1cncnc1NCc1cccs1,,-10.6% [at 2.29 µM]
O=C1CC(c2ccc(F)cc2)Cc2nc(NCC3CCCO3)ncc21 (stereo not drawn),12.6 µM (active),
O=C(Nc1cccc(-c2nc3ncccc3o2)c1)c1sc2cc(Cl)ccc2c1Cl,inactive,
CC(C)NC(=O)N1CCC2(CC1)CCN(S(C)(=O)=O)CC2,inactive,
C[N+]1(CCCC[N+]2(C)CCCCCCC2)CCCCCCC1,,-4.37% [at 11.4 µM]
CC/C(=N/Nc1ccccc1)c1cnnc(SC)n1,0.891 µM (active),
NC(=O)C1(N2CCCCC2)CCN(C(=O)c2ccc(-n3cnnn3)cc2)CC1,inactive,
COCc1cc(=O)[nH]c2cc(NC(=O)C(F)(F)F)c(C)cc12,inactive,
CC(C)SC(=N)N,inactive,
O=C(COc1ccccc1Cl)Nc1cc(Cl)ccc1Oc1ccccc1,2.51 µM (active),
NCCS,inactive,
Cn1c2c(c(=O)n(C)c1=O)CN(CCN1CCNCC1)CN2,inactive,
CCOC(=O)c1nc(N)sc1C(=O)OCC,inactive,
COc1cc(OC)c(NC(=S)Nc2cccc(C(C)=O)c2)cc1Cl,5.01 µM (active),
CC(C)=NO[C@@H](C)CN1CCCCc2nc(C)c(C)cc21,,19.8% [at 11.4 µM]
C[C@]12CC[C@H]3c4ccc(O)cc4CC[C@@H]3[C@H]1CC[C@@H]2OC(=O)CCC1CCCC1,,17.9% [at 11.4 µM]

Structure (SMILES),AC50,"activity, negative = inhibition"
Cc1cccc(NC(=O)CSc2nc3nc(C)cc(C)c3c(=O)[nH]2)c1,7.94 µM (active),
C[C@@H]1Cc2ccccc2N1NC(=O)c1ccc(Cl)c(S(N)=O)c1 (stereo partly drawn),,-4.47% [at 25.6 µM]
CN1Cc2c(N)cccc2[C@H](c2ccccc2)C1,inactive,
CO[C@@H]1COC(=O)C/C=C\[C@H](C)COC(=O)[C@H](Cc2ccccc2)NC(=O)C/C=C\[C@H]1C,,-22.5% [at 11.4 µM]
COc1c2c(nc3ccccc13)O[C@@H]([C@@](C)(O)CO)C2,inactive,
C[C@@H]1CCCN(CP(=O)(c2ccccc2)c2ccccc2)C1,,-15.6% [at 11.4 µM]
Cn1c(=O)cc(SCC(=O)NCCCN2CCOCC2)c2ccc(Cl)cc21,inactive,
CCOC(=O)N1CCN(c2nc(-c3ccco3)cc(C(F)(F)F)n2)CC1,1.12 µM (active),
COC(=O)N1CCC2(CC1)CCN(c1ccccc1)CC2,inactive,
CCN(CC)CCNC(=O)c1cc(Br)c(N)cc1OC,inactive,
FC(F)(F)c1ccccc1-c1cncnc1NCc1cccs1,,-5.24% [at 2.29 µM]
CCOC(=O)c1c(C)n(C)c2ccc(OC)c(NC(=O)CN3CCCCC3)c12,inactive,
O=c1c(-c2cccc(Cl)c2)nc2cncnc2n1Cc1ccccc1,1.26 µM (active),
Cc1ccccc1N1CCN(S(=O)(=O)C[C@@]23CC[C@H](C[C@H]2NC(=O)[C@@H](N)CCS(C)(=O)=O)C3(C)C)CC1,inactive,
COc1ccc(Nc2ncc(C(=O)N3CCN(c4ccc(F)cc4)CC3)c3ccccc23)cc1,2.24 µM (active),
O=C(c1ccco1)N1CCC2(CC1)CCN(c1ccccc1)CC2,inactive,
Nc1nc(N)c(CCCCc2ccccc2)c(N)n1,,5.71% [at 11.4 µM]
C[C@@]12C=CC(=O)C=C1CC[C@@H]1[C@@H]2[C@H](O)C[C@]2(C)[C@@H]1CC[C@]2(O)C(=O)CO,inactive,
Nc1[nH]n2c(=O)cc(-c3ccccc3)nc2c1N=Nc1ccccc1,15.8 µM (active),
CCCCCC(=O)Nc1cccc(-c2nc3ncccc3o2)c1,17.8 µM (active),
O=c1[nH]n(-c2cccc(Cl)c2)c2ncccc12,inactive,
COc1ncc2nc(-c3ccc(F)cc3)c(=O)n(C)c2n1,inactive,

Structure (SMILES),AC50,"activity, negative = inhibition"
CC1Cc2ccccc2N1C(=O)CSCC(=O)O (stereo not drawn),inactive,
Cc1cc(NC(=O)COc2ccc(Cl)cc2Cl)n(-c2ccccc2)n1,2.51 µM (active),
CC(=O)Nc1ccc2c(c1)OCCO2,inactive,
COc1ccc(C(=O)N2CCC3(CCN(C(=O)Nc4cccc(F)c4)CC3)CC2)cc1,inactive,
COC(=O)N1CCC2(CC1)CN(c1ccncc1)C2,inactive,
CCCSc1nc(C)cc(C)c1C(N)=O,inactive,
COc1cccc(-c2nc(NCCc3c[nH]c4ccc(OC)cc34)c3ccccc3n2)c1,0.794 µM (active),
O=C1N/C(=C\c2ccc(N3CCOCC3)c(F)c2)C(=O)N1Cc1ccccc1,inactive,
COc1ccc([N+](=O)[O-])cc1NC(=S)NC(NC(=O)Cc1ccc(OC)c(OC)c1)C(Cl)(Cl)Cl (stereo not drawn),1.26 µM (active),
COC(=O)c1scc(C)c1NC(=O)Cc1ccccc1,inactive,
COc1ccc(-n2c(=O)c(-c3cc(F)cc(F)c3)nc3cncnc32)cc1,inactive,
CCOc1ncccc1C(=O)OCC(=O)Nc1cc(C)ccc1C,8.91 µM (active),
COCCNc1nc(-c2ccccc2C)nc2ccccc12,,-5.55% [at 2.29 µM]
CC(=O)OC[C@@H]1O[C@@H](O/N=C2/C[C@@H](O)[C@@H](O)[C@@H]3[C@H]4C(=O)N(c5ccc(F)cc5F)C(=O)[C@@H]4CC[C@@H]23)[C@H](OC(C)=O)[C@H](OC(C)=O)[C@@H]1OC(C)=O,,18.5% [at 11.4 µM]
NC/C=C\C(=O)O,inactive,
Cc1ccccc1Cn1cnc2c(cnn2C(C)(C)C)c1=O,15.8 µM (active),
N[C@H](C(=O)O)[C@@H](O)c1cnc[nH]1,,20.3% [at 11.4 µM]
CCC1=NN(C(=O)CCc2ccccc2)C(O)(C(F)(F)F)C1 (stereo not drawn),4.47 µM (active),
COc1ccccc1NC(=O)CCc1c(C)[nH]c(=O)c(C#N)c1C,inactive,
Cc1noc(C)c1C(=O)N1CCC2(CC1)CN(c1ncccn1)C2,inactive,
O=C1C[C@@H](O)[C@@H](O)[C@H]2[C@@H]3C(=O)N(Cc4ccc5c(c4)OCO5)C(=O)[C@@H]3CC[C@H]12,,-7.97% [at 11.4 µM] and -24% [at 11.4 µM]
Clc1ccc(Nc2ncn[nH]2)cc1,inactive,
